Experimental findings from PubChem BioAssay are described below.

Assay [1] in a line: inhibitors of TNFa-induced NFkB p65 translocation, primary screen, imaging, HUVEC, MLSMR starter and 10KST1 sets (AID 438;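 active means inhibition above 20% together with a positive visual image hit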;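 further: compound added about 3h40 before a 20 min TNFalpha stimulation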;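 on inhibition: signal is the nuclear over cytoplasmic p65 intensity ratio per well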). The following applies: HUVEC TNFa-induced p65 nuclear translocation; cell count: measured here: nuclei count (cytotoxicity indicator), at 2.08 µM; inhibition: at 2 µM, stronger effect = higher value, 0% TNFa-plus-vehicle, 100% no-TNFa wells.
The nature of assay [2]: reduction of polyQ htt aggregates in cells – imaging, exon1htt(103Q)mCFP cells, high-content imaging, primary screen (AID 483;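 active means visual image review flags a hit and inhibition of aggregation exceeds 20%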;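 further: compound exposure lasted 3 days before fixation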;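 on nuclei count: percent of the per-plate median nuclei count of sample wells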). The following applies: exon1htt(103Q)mCFP cell line, aggregate imaging, at 2 µM; inhibition of aggregation: stronger effect = higher value; nuclei count: measured here: cell count, toxicity.
A short description of assay [3]: endothelial E-selectin expression blockers – imaging, HUVEC, immunofluorescence, MLSMR starter and 10KST1 sets, primary screen (AID 487;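 active means visually confirmed hit in the image check and inhibition above 20%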;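 on inhibition: signal is fraction of cell area covered by stained E-selectin grains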;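 on nuclei count: 100% = median nuclei count of all wells on the same plate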). The following applies: HUVEC TNFalpha-induced E-selectin immunofluorescence imaging, at 2 µM; inhibition: stronger effect = higher value; nuclei count: measured here: cell number, toxicity.
A short description of assay [4]: Primary imaging screen for DUSP6 inhibitors that restore phospho-Erk in transfected HeLa cells, chemical complementation (AID 609;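 active means compounds giving at least 50% inhibition in the cell-based MKP-3 phosphatase rescue imaging test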;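 on inhibition: phospho-Erk level distribution per well compared with pooled transfected vehicle control wells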). As to conditions: HeLa MKP-3 transfected, phospho-Erk imaging KS statistic, at 10 µM, cells stimulated with TPA for 15 min.
Assay [5] concerns the target Dual specificity protein phosphatase 6 (Homo sapiens) (UniProt Q16828). The description is as above. The following applies: HeLa MKP-3 transfected, phospho-Erk imaging KS statistic; at 10 µM; stronger effect = higher value; cells stimulated with TPA for 15 min.
In assay [6] the target is Voltage-gated potassium channel subunit beta-2 (Rattus norvegicus) (UniProt P62483). Put plainly: inhibitors of rat Kvbeta2 reductase activity – biochemical, NADPH fluorescence, primary screen (AID 622).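 Further: slope of raw intensity against log time taken from 70 to 1610 s.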 The following applies: recombinant KvBeta, 4-cyanobenzaldehyde reduction, at 10 µM, stronger effect = higher value.
Sequence of Voltage-gated potassium channel subunit beta-2 (Rattus norvegicus) (P62483 whole entry, looked up): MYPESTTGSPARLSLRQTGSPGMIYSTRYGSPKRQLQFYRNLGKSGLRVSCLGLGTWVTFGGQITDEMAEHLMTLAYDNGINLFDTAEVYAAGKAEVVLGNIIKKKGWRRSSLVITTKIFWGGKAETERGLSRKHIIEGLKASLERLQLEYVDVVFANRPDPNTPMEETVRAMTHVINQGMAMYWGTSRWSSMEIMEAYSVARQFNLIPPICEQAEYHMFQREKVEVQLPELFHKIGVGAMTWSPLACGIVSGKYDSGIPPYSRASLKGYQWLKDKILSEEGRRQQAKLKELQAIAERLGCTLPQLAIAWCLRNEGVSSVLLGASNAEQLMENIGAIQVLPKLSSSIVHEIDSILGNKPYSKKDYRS
Assay [7] shares this target. As to the kind of experiment: enhancers of rat Kvbeta2 NADPH turnover – biochemical, NADPH fluorescence, primary screen (AID 623;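 active means NADPH fluorescence slope more negative than the mean of all samples by about 3 SD, 99.7% confidence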;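 further: fluorescence intensity change per second fitted from 20 to 320 s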). As to conditions: Recombinant KvBeta, NADPH fluorescence decrease slope, 10 min; at 10 µM; stronger effect = lower value.
Assay [8] addresses Alpha-2C adrenergic receptor (Homo sapiens) (UniProt P18825). Put plainly: compounds altering alpha2C-coupled GIRK flux – cell-based, HEK293 alpha2C/GIRK1/2, thallium flux, primary screen (AID 624;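 active means fluorescence slope after compound addition differing from the mean of all screened samples at 99.7% confidence, in either direction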;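 further: slope of fluorescence ratio to pre-addition baseline per second over 15 to 24 s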). The following applies: thallium flux BTC fluorescence, at 10 µM, actives lie on both sides.
Assay [9] in a line: inhibitors of larval lipid processing in zebrafish, primary screen, whole organism, PED6 fluorescence, gall bladder and intestine (AID 686;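 active means a full or partial loss of lipid-probe fluorescence in the fish gall bladder, intestine or both, judged by eye; inactive means no fluorescence loss, or compound toxic to the fish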;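 further: larvae 5 to 7 days old with five fish per well; signal comes from phospholipase A2 cleavage of quenched PED6 carried via bile; overnight exposure to compound and PED6 before scoring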). The following applies: Zebrafish larvae PED6 lipid processing, fluorescence scoring; screened at 20 µM (by protocol).
Assay [10] is described as follows: loss of swimming-algae plug formation – whole organism, Chlamydomonas reinhardtii, WT vs cilia-less mutant, absorbance, 96-well, primary screen (AID 463189;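 active means inhibition at or above 50% relative to wild type and mutant plate controls; inactive means inhibition below 50%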;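 further: 0% = wild type cc124 cells in DMSO and 100% = ciliumless bld1 mutant cells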). As to conditions: Chlamydomonas reinhardtii gravitaxis, OD600 absorbance, 2 days; at 10 µM; stronger effect = higher value.
Assay [11] is described as follows: blockers of RIG-like receptor reporter activation – cell-based, Sendai virus stimulus, luciferase, 10K MLSCN set, TLR/RLR signaling modifier project, primary screen (AID 602276;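 active means inhibition at or above 50% at 10 µM; inactive means inhibition below 50%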;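 further: firefly luciferase from ISG56 promoter only with Renilla not read in this screen; 0% = Sendai virus plus DMSO and 100% = medium plus DMSO without virus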). As to conditions: HEK293 RL24 IRF3 luciferase reporter, at 10 µM, stronger effect = higher value. A general note: A reporter such as luciferase makes a cellular process visible.
Assay [12] can be described thus: TLR3 IRF3 reporter activation blockers – cell-based, poly I:C stimulus, luciferase, 10K MLSCN set, primary screen (AID 602277;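 active means inhibition of the reporter signal at or above 50%; inactive means inhibition below 50%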). The following applies: HEK293-TLR3 RL24 IRF3 luciferase reporter, at 10 µM, stronger effect = higher value.
The mark [13] stands for this setting: measured here: cell density z-score.
Setting [14] is: measured here: nuclear c-Myc green intensity z-score.
[15] abbreviates: measured here: nuclear pErk red intensity z-score, stronger effect = higher value.

Calls of active or inactive are those of the source.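 How the source made its calls, unless noted: active means fluorescence slope higher than the sample average by over 3 SD (cut at about -0.22 in these data, passing the limit was not always enough); inactive means the rest.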

Sequence of Alpha-2C adrenergic receptor (Homo sapiens) (P18825 whole entry, looked up): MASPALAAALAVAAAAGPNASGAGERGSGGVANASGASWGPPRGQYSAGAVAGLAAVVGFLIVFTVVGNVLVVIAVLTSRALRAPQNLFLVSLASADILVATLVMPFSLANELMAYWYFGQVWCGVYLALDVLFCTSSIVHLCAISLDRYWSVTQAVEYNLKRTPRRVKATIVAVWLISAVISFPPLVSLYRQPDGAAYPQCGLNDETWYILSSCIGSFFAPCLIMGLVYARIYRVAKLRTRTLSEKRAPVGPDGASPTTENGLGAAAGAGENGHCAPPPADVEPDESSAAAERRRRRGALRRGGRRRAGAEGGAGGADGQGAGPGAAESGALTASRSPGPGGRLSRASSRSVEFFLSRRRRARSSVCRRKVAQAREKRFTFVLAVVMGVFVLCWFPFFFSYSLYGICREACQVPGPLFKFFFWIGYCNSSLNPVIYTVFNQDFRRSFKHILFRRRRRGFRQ
Sequence of Dual specificity protein phosphatase 6 (Homo sapiens) (Q16828 whole entry, looked up): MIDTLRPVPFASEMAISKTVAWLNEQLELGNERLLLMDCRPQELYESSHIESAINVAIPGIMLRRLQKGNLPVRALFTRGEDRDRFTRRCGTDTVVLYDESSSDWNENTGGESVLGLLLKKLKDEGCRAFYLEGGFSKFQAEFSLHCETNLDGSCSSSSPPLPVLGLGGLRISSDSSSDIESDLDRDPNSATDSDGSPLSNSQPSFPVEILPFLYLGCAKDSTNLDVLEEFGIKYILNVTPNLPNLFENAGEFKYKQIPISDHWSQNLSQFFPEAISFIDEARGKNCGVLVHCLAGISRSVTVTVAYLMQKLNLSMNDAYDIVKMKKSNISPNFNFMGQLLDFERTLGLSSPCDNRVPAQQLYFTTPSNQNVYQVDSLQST

Turning to `COc1cc(-c2nn3c(-c4cccnc4)nnc3s2)cc(OC)c1OC`, the cell count in assay [1] stood at 561. Also, the inhibition (usually the relative decrease from the control value, in per cent) in assay [1] was -0.7% (inactive); in assay [3] it was -152% (inactive); in assay [5], 15.5% (inactive); in [10], 18.4% (inactive); in assay [11] it was 12.1% (inactive); in assay [12] it was 8.92% (inactive). In addition, the inhibition of aggregation in [2] was -9.6% (inactive). Besides, the nuclei count in [2] was 103%; in [3], 134%. Also, the values for the z-score in assay [4] (setting [13]), in [4] (setting [14]) and in [4] (setting [15]) were 0.586, -0.752 and -1.22, respectively. Moreover, in assay [6], the fluorescence slope was -0.41 (inactive). For the same compound, in [7], the NADPH fluorescence slope is -0.000121 (inactive). Further, the slope in assay [8] is 0.0074 (inactive). The result in assay [9] was inactive.
With `NC(Cc1ccc(Oc2ccc(O)cc2)cc1)C(=O)O` (stereo not given), the cell count in assay [1] worked out at 563. Besides, the inhibition is -6.8% (inactive) in assay [1]; -19.7% (inactive) in assay [3]; 3.45% (inactive) in assay [5]; -4.82% (inactive) in assay [10]; 11.4% (inactive) in assay [11]; 24.4% (inactive) in assay [12]. The inhibition of aggregation in assay [2] was -8.1% (inactive). For the same compound, the nuclei count in assay [2] and in assay [3] was 103% in each case. In addition, the z-score in assay [4] (setting [13]) is -0.271; in [4] (setting [14]), -1.56; in assay [4] (setting [15]), -0.79. Besides, the fluorescence slope in assay [6] was -0.495 (inactive). In addition, in assay [7], the NADPH fluorescence slope is -5.7e-05 (inactive). Further, in assay [8], the slope is 0.00414 (inactive). For the same compound, the compound was classed as inactive in [9].
Consider `CCCCCCCC(=O)OCC(=O)[C@@]1(O)CC[C@H]2[C@@H]3CCC4=CC(=O)CC[C@]4(C)[C@H]3[C@@H](O)C[C@@]21C`, for which the cell count in assay [1] came out at 531. Besides, the inhibition in assay [1] is -8.2% (inactive); in [3], 3.4% (inactive); in assay [5], -8.38% (inactive); in [10], -10.8% (inactive); in assay [11], 15.2% (inactive); in [12] it was 49.5% (inactive). In addition, the inhibition of aggregation in assay [2] is -25.1% (inactive). The nuclei count in [2] was determined as 92.7%; in assay [3], 107%. The z-score in [4] (setting [13]) is -0.552; in assay [4] (setting [14]), -1.25; in assay [4] (setting [15]), -0.122. Moreover, the fluorescence slope in assay [6] was -0.503 (inactive). For the same compound, the NADPH fluorescence slope in [7] was -5.1e-05 (inactive). Besides, the slope in assay [8] was 0.0075 (inactive). Besides, in assay [9], the outcome was inactive.
Take `OC(CCN1CCCCC1)(c1ccccc1)c1ccccc1`: in assay [1], the cell count came out at 674. Also, the inhibition in assay [1] is -1.6% (inactive); in [3], -75.5% (inactive); in [5] it was -0.493% (inactive); in [10], -6.75% (inactive); in [11] it was 16.1% (inactive); in [12], 48% (inactive). Further, the inhibition of aggregation in assay [2] was -18% (inactive). Moreover, the nuclei count is 108% in [2] and 114% in assay [3]. Moreover, the results for the z-score in [4] (setting [13]), in assay [4] (setting [14]) and in assay [4] (setting [15]) were 0.144, -1.15 and -0.931, respectively. The fluorescence slope in assay [6] was -0.458 (inactive). In addition, the NADPH fluorescence slope in assay [7] was -3.9e-05 (inactive). Also, the slope in assay [8] was 0.00533 (inactive). The call in assay [9] was inactive.
Turning to `COc1cc(/C=N/n2c(C)nnc2C)cc(OC)c1OC`, the cell count in assay [1] is 454. In addition, the inhibition in assay [1] is -5.9% (inactive); in assay [3], -27.1% (inactive); in assay [5], -1.75% (inactive); in assay [10], 23.6% (inactive); in assay [11], 14% (inactive); in assay [12], 13.7% (inactive). Further, the inhibition of aggregation in assay [2] was 3.2% (inactive). The figures for the nuclei count in assay [2] and in [3] were 109% and 92.1%, respectively. Moreover, the z-score in assay [4] (setting [13]) is 0.126; in assay [4] (setting [14]), -0.553; in [4] (setting [15]), -1.17. In addition, in [6], the fluorescence slope was -0.395 (inactive). For the same compound, the NADPH fluorescence slope in [7] is -3.1e-06 (inactive). Besides, the slope in [8] is 0.00638 (inactive). Also, the result in assay [9] was inactive.
